Here are results for 9 molecules from PubChem BioAssay.

The structures appear in SMILES notation. Activity calls are given as the source filed them. Unless noted, no rule for the calls is given here.

The nature of assay [1]: resazurin metabolic signal in HepG2 cells – cell-based, resazurin fluorescence, 24 h, PK04 Diversity Set, profiling panel (AID 1172). Also: test concentration not given here. The conditions noted are these: HepG2 viability, higher = more signal. Background: The colour change of resazurin is a common sign of viable cells or microbes.
Assay [2] is described as follows: budding yeast growth changes without added modifier – OD600, strain BY4716, 24 h, basal condition, primary screen (AID 1173). The conditions noted are these: S. cerevisiae BY4716 growth, OD600, 24 h; higher = more signal, called active from +8 up or from −8 down.
A short description of assay [3]: viability profiling in MM1S myeloma cells – cell-based, resazurin fluorescence, basal, 24 h, PK04 Diversity Set, profiling panel (AID 1174).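 Also: MM1S multiple myeloma cell line; test concentration not given here.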 The conditions noted are these: higher = more signal, called active from +8 up or from −8 down.
The target in assay [4] is Dihydroorotate dehydrogenase (quinone), mitochondrial (Plasmodium falciparum (isolate 3D7)) (UniProt Q08210). Briefly: inhibition of P. falciparum DHODH – biochemical, C-terminal His tag, absorbance 600 nm, primary screen (AID 1175).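 Also: recombinant parasite enzyme with a five histidine tag at its C terminus; test concentration not given here.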 The note with it: PfDHODH enzyme, DCIP absorbance 600 nm; higher = more signal, called active from +8 up or from −8 down.
Assay [5] is described as follows: inhibition of PAO1 biofilm formation – strain PAO1, LB-PBS medium, absorbance 600 nm, primary screen (AID 1176). Also: test concentration not given here. The note with it: P. aeruginosa PAO1 growth/biofilm, A600, 12 h; higher = more signal.
Assay [6] can be described thus: growth modulation of vineyard yeast isolate – strain RM11-1a, OD600, basal, 24 h, primary screen (AID 1177).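 Also: cultures grown under basal conditions with no added stressor; test concentration not given here.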 The note with it: S. cerevisiae RM11-1a growth, OD600, 24 h; higher = more signal, called active from +8 up or from −8 down.
The nature of assay [7]: growth of efflux-deficient E. coli DRC39 – strain DRC39, OD650, 24 h, E. coli filamentation inducers, primary screen (AID 1178).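 Also: growth measured as culture turbidity by optical density at 650 nm; test concentration not given here.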 The conditions noted are these: E. coli DRC39 acrAB, higher = more signal, called active from +8 up or from −8 down.
Assay [8] in a line: growth of efflux-deficient E. coli DRC39 – strain DRC39, OD650, 48 h, E. coli filamentation inducers, primary screen (AID 1179).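 Also: screen aims at cell division blockers that make cells filament.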 The conditions noted are these: E. coli DRC39 delta-acrAB growth, higher = more signal, called active from +8 up or from −8 down.
Assay [9] is described as follows: viability profiling in RPMI8226 myeloma cells – cell-based, resazurin fluorescence, basal, 24 h, PK04 Diversity Set, profiling panel (AID 1180).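 Also: RPMI8826 multiple myeloma cell line at 5000 cells per well; test concentration not given here.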 The conditions noted are these: higher = more signal.
Assay [10] addresses E3 ubiquitin-protein ligase XIAP (Homo sapiens) (UniProt P98170). Briefly: small molecules binding XIAP protein – biophysical, small-molecule microarray, fluorescence 635 nm, primary screen (AID 1181).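 Also: score merges 667 nm emission and signal to noise over triplicate slides.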 The note with it: higher = more signal.

Dihydroorotate dehydrogenase (quinone), mitochondrial (Plasmodium falciparum (isolate 3D7)), sequence (Q08210 whole entry, looked up): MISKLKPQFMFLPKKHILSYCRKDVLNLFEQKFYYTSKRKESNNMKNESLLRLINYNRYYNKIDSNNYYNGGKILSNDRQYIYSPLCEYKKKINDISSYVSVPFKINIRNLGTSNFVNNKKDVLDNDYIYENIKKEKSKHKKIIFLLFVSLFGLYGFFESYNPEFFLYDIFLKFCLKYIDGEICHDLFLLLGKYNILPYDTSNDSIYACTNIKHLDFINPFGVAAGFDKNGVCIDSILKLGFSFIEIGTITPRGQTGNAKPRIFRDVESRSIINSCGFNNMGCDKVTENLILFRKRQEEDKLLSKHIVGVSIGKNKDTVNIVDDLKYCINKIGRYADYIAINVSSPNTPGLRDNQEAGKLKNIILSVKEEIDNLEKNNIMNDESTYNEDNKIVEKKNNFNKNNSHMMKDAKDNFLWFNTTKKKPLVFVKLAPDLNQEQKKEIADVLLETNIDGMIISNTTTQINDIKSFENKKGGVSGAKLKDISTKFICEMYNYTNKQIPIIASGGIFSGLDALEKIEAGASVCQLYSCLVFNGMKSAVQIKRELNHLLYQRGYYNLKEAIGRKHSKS
E3 ubiquitin-protein ligase XIAP (Homo sapiens), sequence (P98170 whole entry, looked up): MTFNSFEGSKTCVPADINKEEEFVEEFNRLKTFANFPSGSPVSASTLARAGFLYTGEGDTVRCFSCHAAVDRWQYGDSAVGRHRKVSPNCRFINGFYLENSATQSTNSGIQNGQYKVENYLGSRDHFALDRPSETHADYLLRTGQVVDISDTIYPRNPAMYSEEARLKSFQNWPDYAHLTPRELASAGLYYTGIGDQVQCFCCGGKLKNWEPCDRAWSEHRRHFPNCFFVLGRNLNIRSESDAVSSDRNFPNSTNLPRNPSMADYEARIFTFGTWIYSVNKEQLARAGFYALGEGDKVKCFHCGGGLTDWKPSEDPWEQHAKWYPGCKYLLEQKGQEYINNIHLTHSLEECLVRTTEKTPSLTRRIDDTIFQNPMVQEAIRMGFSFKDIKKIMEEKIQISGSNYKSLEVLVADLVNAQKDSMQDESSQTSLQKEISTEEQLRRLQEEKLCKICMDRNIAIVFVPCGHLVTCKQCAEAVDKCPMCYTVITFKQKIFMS

As for `CCc1oc(CC[C@@H](CO)NC(=O)NCCn2cc(C3(O)CCCCC3)nn2)c(C(=O)OC)c1C(=O)OC`, the z-score was -0.676 in [1]; -1.16 (inactive) in assay [2]; -0.658 (inactive) in assay [3]; -0.109 (inactive) in [5]; -0.298 (inactive) in assay [6]; -0.247 (inactive) in assay [7]. The z-score in assay [8] was -0.64 (inactive); in [9], -0.626. Also, the composite z-score is -0.32 (inactive) in assay [4] and -0.0078 in assay [10].
Consider `COc1cc2c(cc1O)C=[N+](Cc1cccc(OC(F)(F)F)c1)CC2`, for which the z-score was -0.935 in assay [1]; 0.165 (inactive) in [2]; -0.682 (inactive) in assay [3]; -0.531 (inactive) in assay [5]; -0.957 (inactive) in [6]; 0.0214 (inactive) in assay [7]. The figures for the z-score in [8] and in assay [9] were 0.569 (inactive) and -1.25, respectively. The results for the composite z-score in assay [4] and in assay [10] were -3.35 (inactive) and -0.259, respectively.
`CCOC(=O)C[C@H]1[C@H](OC(=O)c2ccc(C(=O)c3ccccc3)cc2)[C@@H](NC(=O)c2ccc(-c3ccccc3)cc2)c2cc(OCCCO)ccc2N1C(=O)c1ccccc1`: the z-score in [1] was -0.587; in [2] it was -0.0317 (inactive); in [3] it was -0.27 (inactive); in assay [5], 0.0429 (inactive); in [6], -0.469 (inactive); in assay [7] it was -0.486 (inactive). Further, the z-score in [8] is -0.566 (inactive); in assay [9] it was -0.387. Further, the values for the composite z-score in [4] and in [10] were -0.972 (inactive) and 0.0153, respectively.
With `CCCC#C[Si](O[C@H](CC)c1cn([C@H](CO)Cc2ccccc2)nn1)(C(C)C)C(C)C`, the z-score in [1] is 0.442; in assay [2], -12.8 (active); in assay [3], 0.11 (inactive); in [5], 0.0885 (inactive); in assay [6], 0.852 (inactive); in assay [7], -0.281 (inactive). Further, the z-score in assay [8] was -0.154 (inactive); in assay [9], 0.114. Further, the composite z-score in [4] is 0.225 (inactive); in assay [10], -0.121.
Turning to `[N-]=[N+]=NCc1ccccc1C[C@]1(C(=O)O)N=C(c2ccc(OCCCO)cc2)O[C@H]1c1ccccc1N=[N+]=[N-]`, the z-score in [1] was -0.213; in [2], -0.496 (inactive); in assay [3], -1.43 (inactive); in assay [5] it was -0.043 (inactive); in assay [6] it was 1.45 (inactive); in assay [7], 0.989 (inactive). The z-score was -0.0775 (inactive) in assay [8] and -1.82 in assay [9]. Besides, the values for the composite z-score in assay [4] and in assay [10] were 2.26 (inactive) and 0.0808, respectively.
On to `COC(=O)[C@@]1(Cc2ccc(F)cc2)[C@@H]2[C@@H](CC(=O)[C@H]2CC(=O)C(=O)N(C)C)CN1C(=O)c1ccccc1`, for which the z-score in [1] was -2.11; in [2], 1.52 (inactive); in [3], -1.4 (inactive); in assay [5] it was 0.784 (inactive); in assay [6] it was 0.438 (inactive); in assay [7], -0.287 (inactive). The figures for the z-score in [8] and in assay [9] were -0.13 (inactive) and -2.97, respectively. For the same molecule, the values for the composite z-score in assay [4] and in assay [10] were -0.363 (inactive) and 0.0253, respectively.
In the case of `CN1C(=O)C2C=CC(C(O)c3ccc(-c4ccccc4)s3)N(N(c3ccccc3)c3ccccc3)C2C1=O` (stereo not given), the z-score in assay [1] was -0.748; in [2], -0.215 (inactive); in assay [3] it was -0.609 (inactive); in assay [5] it was 1.23 (inactive); in assay [6], 0.512 (inactive); in assay [7] it was -0.554 (inactive). Also, the z-score in assay [8] was -0.24 (inactive); in [9], -0.109. Also, the results for the composite z-score in [4] and in [10] were -0.585 (inactive) and 0.174, respectively.
Regarding `COc1ccc(C(=O)Nc2ccc(CN3C(=O)[C@@]4(O[C@@H](CCn5cc([C@H](O)c6ccccc6)nn5)[C@H]([Si](C)(C)c5ccc(OC)cc5)[C@H]4C)c4ccccc43)cc2)cc1`, the z-score in assay [1] was -1.44; in assay [2] it was -0.91 (inactive); in assay [3], -3.18 (inactive); in [5] it was 1.04 (inactive); in assay [6] it was 1.57 (inactive); in [7] it was 0.245 (inactive). Further, the z-score in [8] was 0.195 (inactive); in assay [9], -3.11. Moreover, the values for the composite z-score in assay [4] and in assay [10] were -0.441 (inactive) and -0.16, respectively.
For the molecule `C=CC[C@]1(C(=O)N2CCCCC2)N=C(c2ccc(OCCCO)cc2)O[C@H]1c1ccccc1`, the z-score in [1] is 1.77; in assay [2], -2.06 (inactive); in assay [3] it was 0.91 (inactive); in assay [5] it was -0.481 (inactive); in [6], 0.646 (inactive); in assay [7] it was 0.825 (inactive). Further, the values for the z-score in assay [8] and in [9] were -0.189 (inactive) and 1.93, respectively. The composite z-score in [4] is -0.309 (inactive); in [10] it was -0.0563.
